In PubChem BioAssay (NCATS):
Several values for one entry are separate records, joined by “and”; a condition that tells them apart may be missing. Equal values may be shown once. Results filed as inconclusive are left out. Some structures have more than one record in an assay (separate samples or runs), and their calls can disagree. Activity calls are given as the source filed them. Calls follow the shape of the dose curve; as a rule, active = well fitted curve in the direction sought with a large enough effect; inconclusive = small, poorly fitted or top-dose-only effect, or another doubt; inactive = no such curve, though single readings can be large; an effect the other way counts as inactive or inconclusive.

Columns and labels:
[1] = Viability qHTS for spleen associated tyrosine kinase inhibitor (SYKi) naive MV4-11 cells (AID 1963823); conditions: MV4-11 AML viability, CellTiter-Glo luminescence, 72 h; series mostly up to 45 µM; also: nearly all actives have a fitted effect of over 40% in size
Procedure, shortened: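 Viability of MV4-11 AML cells lacking prior SYK inhibitor exposure is scored by CellTiter-Glo luminescence following 72 hr compound incubation at 37 C, 5% CO2, seeded at 500 cells per well.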

[2] = Viability qHTS for spleen associated tyrosine kinase inhibitor (SYKi) drug resistant MV4-11 cells (AID 1963824); conditions: SYKi-resistant MV4-11 viability, CellTiter-Glo, 72 h; series mostly up to 45 µM; also: nearly all actives have a fitted effect of over 35% in size
Procedure, shortened: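 CellTiter-Glo luminescence, read 10 min after reagent addition, reports viability after a 72 hr compound exposure. Cells are an MV4-11 line made resistant to SYK inhibition, seeded at 500 per well onto compound-containing plates.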

[3] = Cellular viability qHTS for adrenocortical cancer (ACC) cell line SW-13 (AID 1963989); conditions: SW-13 ACC cells viability, CellTiter-Glo, 48 h; activity (max response): stronger effect = lower value; also: nearly all actives have a fitted effect of over 65% in size;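 as to activity (max response): cells grown in serum-free medium with ITS supplement; % is scaled to controls: 0 for no effect and ±100 for the full control effect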
Procedure, shortened: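 Viability was read as CellTiter-Glo luminescence after 48 h compound treatment (up to 46 uM final) of SW-13 cells grown serum-free; titration curves were fit with a four-parameter logistic model to give IC50 and efficacy.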

[4] = Cellular viability qHTS for adrenocortical cancer (ACC) cell line NCI-H295R (AID 1963990); conditions: CellTiter-Glo ATP luminescence, 48 h; series mostly up to 46.1 µM; also: nearly all actives have a fitted effect of over 60% in size
Procedure, shortened: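 CellTiter-Glo ATP luminescence, read 48 h after compound addition, measured viability of NCI-H295R adrenocortical cells grown serum-free with ITS. Final concentrations spanned up to 46 uM. Data normalized to DMSO and doxorubicin, fitted for IC50 and maximal response.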
Potency is read from the fitted curve at half-maximal effect.

Compound: CN1C(=O)N[C@H](Cc2c[nH]c3c(Cl)cccc23)C1=O
- Potency [1]: inactive
- Potency [2]: inactive
- activity (max response) [3]: -3.83% (inactive)
- Potency [4]: inactive

Compound: C[C@@H]1CC(=O)Nc2cccc(-c3ccc4c(c3)c(-c3cnn(C)c3)nn4C)c2N1
- Potency [1]: 2.09 µM (active)
- Potency [2]: 1.32 µM (active)
- activity (max response) [3]: -3.66% (inactive)
- Potency [4]: inactive

Compound: O=C(c1ccccc1)C(O)c1ccccc1 (stereo not given)
- Potency [1]: inactive
- Potency [2]: inactive
- activity (max response) [3]: 11.7% (inactive)
- Potency [4]: inactive

Compound: c1ccc2sc(SSc3nc4ccccc4s3)nc2c1
- Potency [1]: inactive
- Potency [2]: inactive
- activity (max response) [3]: -16.2% (inactive)
- Potency [4]: inactive

Compound: Nc1ccc([N+](=O)[O-])c(C(F)(F)F)c1
- Potency [1]: inactive
- Potency [2]: inactive
- activity (max response) [3]: 0.003% (inactive)
- Potency [4]: inactive

Compound: CCCC1(CCC)CCC2(CCN(CCCN(CC)CC)C2)CC1
- Potency [1]: 2.35 µM (active)
- Potency [2]: 2.31 µM (active)
- Potency [3]: 3.55 µM (active)
- Potency [4]: 6.31 µM (active)

Compound: C=C1C[C@H]2C=Nc3cc(OCCCOc4cc5c(cc4OC)C(=O)N4CC(=C)C[C@H]4C=N5)c(OC)cc3C(=O)N2C1
- Potency [1]: inactive
- Potency [2]: inactive
- Potency [3]: 0.01 µM (active)
- Potency [4]: 0.1 µM (active)

Compound: COc1ccc(-c2oc3ncnc(N)c3c2-c2ccc(NC(=O)Nc3cc(C(F)(F)F)ccc3F)cc2)cc1
- Potency [1]: 41.1 nM (active) and 66.1 nM (active)
- Potency [2]: 103 nM (active) and 166 nM (active)
- activity (max response) [3]: 0.756% (inactive)
- Potency [4]: inactive

Compound: COc1cc(Cc2cnc(N)nc2N)cc(OC)c1OC
- Potency [1]: inactive
- Potency [2]: inactive
- activity (max response) [3]: -3.43% (inactive)
- Potency [4]: inactive

Compound: CC(C)NCC(O)c1cc(O)cc(O)c1 (stereo not given)
- Potency [1]: inactive
- Potency [2]: inactive
- activity (max response) [3]: 13.2% (inactive)
- Potency [4]: inactive

Compound: CCC[C@H](NC(=O)/C(C#N)=C/c1cccc(Br)n1)c1ccccc1
- Potency [1]: 2.09 µM (active)
- Potency [2]: 2.35 µM (active)
- Potency [4]: 12.6 µM (active)

Compound: COc1ccc2nc3n[nH]c(C)c3c(NCCOCCO)c2c1
- Potency [1]: 18.4 µM (active) and 9.34 µM (active)
- Potency [2]: 16.4 µM (active) and 13.2 µM (active)
- activity (max response) [3]: 0.542% (inactive)
- Potency [4]: inactive

Compound: CC(C)N(CCCNC(=O)Nc1ccc(C(C)(C)C)cc1)C[C@H]1O[C@@H](n2cc(Br)c3c(N)ncnc32)[C@H](O)[C@@H]1O
- Potency [1]: 4.68 µM (active)
- Potency [2]: 18.4 µM (active) and 7.42 µM (active)
- Potency [4]: 25.1 µM (active)

Compound: CN(C(=O)c1c(O)c2ccccc2n(C)c1=O)c1ccccc1
- Potency [1]: inactive
- Potency [2]: 11.9 µM (active) and inactive
- Potency [4]: inactive

Compound: Cn1nccc1Nc1nccc(-c2cc3c(s2)C(C)(C)N(CCN2CCOCC2)C3=O)n1
- Potency [1]: 3.72 µM (active)
- Potency [2]: 3.72 µM (active)
- Potency [4]: inactive

Compound: CCCCOC(=O)NS(=O)(=O)c1sc(CC(C)C)cc1-c1ccc(Cn2ccnc2)cc1
- Potency [1]: 14.8 µM (active)
- Potency [2]: 14.8 µM (active)
- Potency [4]: 25.1 µM (active)

Compound: CC(=O)O[C@@]12CO[C@@H]1C[C@H](O)[C@@]1(C)C(=O)[C@H](O)C3=C(C)[C@@H](OC(=O)[C@H](O)[C@@H](NC(=O)OC(C)(C)C)c4ccccc4)C[C@@](O)([C@@H](OC(=O)c4ccccc4)[C@H]21)C3(C)C
- Potency [1]: 0.0027 µM (active)
- Potency [2]: 0.0024 µM (active)
- Potency [4]: 0.0411 µM (active)

Compound: Cc1c(C)n(Cc2ccccc2)c2ccc(C(=O)OCCN(C)C)cc12
- Potency [1]: 11.9 µM (active)
- Potency [2]: 11.9 µM (active)
- Potency [4]: 23.1 µM (active)

Compound: CCOC(=O)N1CCN(/[N+]([O-])=N/Oc2ccc([N+](=O)[O-])cc2[N+](=O)[O-])CC1
- Potency [1]: 2.95 µM (active)
- Potency [2]: 2.63 µM (active)
- Potency [4]: 22.4 µM (active)

Compound: C[C@@]12C(=O)OC(=O)[C@]1(C)[C@H]1CC[C@@H]2O1
- Potency [1]: 2.63 µM (active)
- Potency [2]: 2.63 µM (active)
- Potency [3]: 15.8 µM (active)
- Potency [4]: 3.98 µM (active)

Compound: COc1cc(C)[nH]c(=O)c1CN1CCc2c(Cl)cc([C@H](OC)C3COC3)c(Cl)c2C1=O
- Potency [1]: inactive
- Potency [2]: inactive
- Potency [4]: inactive
